Experimental data published in PubChem BioAssay (NCI).
The panel holds about 79,000 compounds, 15% with a hit somewhere; the sample as a whole holds those more often. Values without a mark were called inactive. The source made the active and inactive calls. Cut-off read from the data, not from the text of the source: active = growth inhibition above about 70%; inactive = the rest.

How the values were obtained:
[1] = NCI Yeast Anticancer Drug Screen. Data for the rad50 strain (AID 155);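 note: 0% = growth of vehicle-only cultures of the same strain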; settings: S. cerevisiae rad50 strain growth inhibition, hits give high values
How it was run: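 Readout: growth inhibition relative to vehicle-treated cultures. Compound exposure was carried out in a genetically defined yeast strain deficient in DNA damage repair.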

[2] = NCI Yeast Anticancer Drug Screen. Data for the mec2-1 strain (AID 157); settings: S. cerevisiae mec2-1 strain, hits give high values
How it was run: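 Using mec2-1 yeast: add compound, measure growth, express inhibition versus vehicle-treated cultures.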

[3] = NCI Yeast Anticancer Drug Screen. Data for the sgs1 mgt1 strain (AID 161);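 note: 0% = growth of cultures given vehicle only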; settings: S. cerevisiae sgs1 mgt1 strain, hits give high values
How it was run: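 Growth of a repair-deficient yeast mutant was monitored after compound treatment and expressed as inhibition relative to vehicle-treated cultures.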

[4] = NCI Yeast Anticancer Drug Screen. Data for the cln2 rad14 strain (AID 165);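 note: 0% = growth equal to vehicle treated cultures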; settings: S. cerevisiae cln2 rad14 strain, hits give high values
How it was run: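 Yeast strain cln2 rad14, bearing defects in cell cycle control and DNA repair, serves as the test system; values reflect growth inhibition compared with vehicle.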

[5] = NCI Yeast Anticancer Drug Screen. Data for the bub3 strain (AID 167); settings: S. cerevisiae bub3 mutant strain, hits give high values
How it was run: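 Readout: yeast growth inhibition, expressed relative to vehicle-only wells. The test organism is a mutant strain from a panel with lesions in DNA repair or checkpoint genes.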

[6] = NCI Yeast Anticancer Drug Screen. Data for the mlh1 rad18 strain (AID 175); settings: S. cerevisiae mlh1 rad18 strain growth inhibition, hits give high values
How it was run: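 Steps: expose repair-defective yeast to compound; measure growth; express inhibition against vehicle-treated controls.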

[7] = at 5.0 µM (retest, dose inferred, filed as 0.5)
[8] = at 50.0 µM (retest, dose inferred, filed as 5.0)

Row | Compound | growth inhibition [1, 7] | growth inhibition [1, 8] | growth inhibition ([1]; at 50.0 µM) | growth inhibition [2, 7] | growth inhibition [2, 8] | growth inhibition ([2]; at 50.0 µM) | growth inhibition [3, 7] | growth inhibition [3, 8] | growth inhibition ([3]; at 50.0 µM) | growth inhibition [4, 7] | growth inhibition [4, 8] | growth inhibition ([4]; at 50.0 µM) | growth inhibition [5, 7] | growth inhibition [5, 8] | growth inhibition ([5]; at 50.0 µM) | growth inhibition [6, 7] | growth inhibition [6, 8] | growth inhibition ([6]; at 50.0 µM)
1 | COC(=O)C1c2cc3c(c(O)c2CCC1(C)O)C(=O)c1c(O)cc2c(c1C3=O)OC1OC2(C)C(O)C(N(C)C)C1O (configuration not stated) | 19% | 63% | 91.9% (active) | 28% | 59% | 86.3% (active) | 12% | 58% | 92.6% (active) | 15% | 73% (active) | 69.3% | 72% (active) | 90% (active) | 83.8% (active) | 36% | 98% (active) | 93% (active)
2 | CCCCCCC(/C=C/c1ccccc1)=N\O | 0% | 96% (active) | 98.8% (active) | -1% | 96% (active) | 98.7% (active) | 6% | 96% (active) | 98.8% (active) | -10% | 96% (active) | 98.2% (active) | -2% | 94% (active) | 98.8% (active) | 2% | 95% (active) | 99.2% (active)
3 | c1cc(Nc2ccc(Nc3ccc(CN4CCCCC4)cc3)cc2)ccc1CN1CCCCC1 | 39% | 98% (active) | 81.8% (active) | 31% | 99% (active) | 89.8% (active) | 66% | 99% (active) | 90.9% (active) | 54% | 99% (active) | 83.2% (active) | 63% | 99% (active) | 89.2% (active) | 36% | 98% (active) | 87.5% (active)
4 | CCCCCCCCCCOC(=O)c1cccnc1 | 5% | 86% (active) | -5.45% | 0% | 52% | 39.3% | 7% | 74% (active) | 30.6% | 3% | 34% | -1.4% | 8% | 91% (active) | 78.2% (active) | 9% | 87% (active) | 80.5% (active)
5 | O=Cc1[nH]c(=S)[nH]c(=O)c1Cc1cccc2ccccc12 | -8% | 96% (active) | 97.9% (active) | -3% | 98% (active) | 97.8% (active) | 11% | 99% (active) | 98.8% (active) | 0% | 98% (active) | 91.8% (active) | -19% | 98% (active) | 98% (active) | -3% | 98% (active) | 98.9% (active)
6 | CCCc1nc2c(nc1C)C(=O)C=CC2=O | -101% | 96% (active) | 96.5% (active) | -37% | 99% (active) | 97.5% (active) | -46% | 95% (active) | 81.6% (active) | -44% | 97% (active) | 86.5% (active) | -53% | 96% (active) | 97.1% (active) | -80% | 96% (active) | 98.3% (active)
7 | CCc1nc(N)nc(N)c1-c1ccc(NCCCN)c([N+](=O)[O-])c1 | -15% | -17% | 69.7% | 17% | -2% | 44.8% | -19% | -36% | 69.2% | -15% | -5% | 69% | -44% | -18% | 6.45% | -17% | -36% | 82.5% (active)
8 | C(=N\Nc1c2ccccc2nc2ccccc12)/c1ccc2c(c1)OCO2 | 0% | 97% (active) | 99.3% (active) | 7% | 99% (active) | 84.8% (active) | 0% | 99% (active) | 99.4% (active) | 2% | 89% (active) | 82% (active) | -11% | 93% (active) | 99.2% (active) | 1% | 98% (active) | 99.3% (active)
9 | CC1(C)CC(=N/O)/C(=N/O)C(=N\NC(N)=S)/C1 | 7% | 54% | 69.9% | -2% | 35% | 49.1% | 1% | 63% | 76.9% (active) | -12% | 28% | 30.2% | -1% | 47% | 64.9% | -3% | 62% | 73.5% (active)
10 | CNC1c2ccccc2C(=O)c2cc3c(cc21)OCCOCCOCCOCCO3 (configuration not stated) | -10% | 7% | 11.8% | -4% | -12% | 8.1% | -10% | -12% | 12.1% | -25% | -12% | 40.8% | -13% | -2% | 20.8% | -6% | 1% | 27.2%
11 | COC1/C=C\OC2(C)Oc3c(C)c(O)c4c(c3C2=O)C(=O)C=C(NC(=O)C(C)=C/C=C\C(C)C(O)C(C)C2OC(C)(C)OC(C1C)C2C)C4=O (configuration not stated) | -4% | 93% (active) | 28.9% | 24% | 37% | 33.5% | 1% | 52% | 41.8% | 19% | 74% (active) | 31.9% | -3% | 93% (active) | 14.9% | 1% | 77% (active) | 38.5%
12 | CNc1nc(N)nc(N(C)c2ccc(Br)cc2)c1N=O | 22% | 71% (active) | 68.2% | 40% | 58% | 12.3% | 11% | 32% | 17.6% | 16% | 33% | -30.7% | 20% | 64% | 21.2% | 36% | 79% (active) | 43.9%
13 | Cc1nc2ccc(NCCN(C)C)c3c(=O)c4cc(O)ccc4n1c23 | 25% | 63% | -20.4% | -3% | 12% | 20.4% | -4% | 16% | -4.45% | 3% | 16% | 11.2% | 13% | 13% | 1.4% | -3% | 20% | 61.4%
14 | CCOC(=O)C1=C(N)N(S(=O)(=O)c2ccc(C)cc2)CCC(C(=O)OC)=C1 | 3% | -4% | 30.4% | 0% | 0% | 31.9% | 5% | -1% | 82% (active) | 5% | -6% | -3.15% | 1% | -4% | 26.2% | -2% | -3% | 56.1%
15 | O=C(Nc1ccccc1C(=O)NC(=O)c1ccccc1NC(=O)c1ccccc1)c1ccccc1 | -4% | 99% (active) | 58.9% | 10% | 99% (active) | 57.5% | -2% | 99% (active) | 54.8% | 4% | 99% (active) | 40.8% | -1% | 99% (active) | 46.1% | 5% | 99% (active) | 63.5%
16 | CC1(c2ccc(O)cc2)CC(C)(c2ccc(O)cc2)C1 (configuration not stated) | 81% (active) | 93% (active) | 94.8% (active) | 32% | 82% (active) | 93.2% (active) | 67% | 91% (active) | 91.9% (active) | 41% | 87% (active) | 94.2% (active) | 87% (active) | 91% (active) | 95.2% (active) | 86% (active) | 89% (active) | 92.8% (active)
17 | O=CC(=O)CC(O)CO (configuration not stated) | 0% | 74% (active) | 78.4% (active) | 5% | 69% | 72.9% (active) | 4% | 81% (active) | 67.6% | 1% | 94% (active) | 89.3% (active) | 0% | 87% (active) | 98.7% (active) | -14% | 67% | 76.3% (active)
18 | CCN(CC)CCOc1ccc(C=C2c3ccccc3-c3ccccc32)cc1 | 98% (active) | 99% (active) | 99.2% (active) | 99% (active) | 99% (active) | 99.2% (active) | 99% (active) | 99% (active) | 99.3% (active) | 99% (active) | 99% (active) | 99.1% (active) | 99% (active) | 99% (active) | 99.2% (active) | 98% (active) | 99% (active) | 98.9% (active)
19 | C/C(=N\NC(=S)NNC(=S)N1CCCc2ccccc21)c1ccccn1 | 3% | 96% (active) | 95.9% (active) | -16% | 96% (active) | 95.7% (active) | 30% | 97% (active) | 96.7% (active) | -23% | 96% (active) | 95.8% (active) | -6% | 97% (active) | 90.7% (active) | 5% | 95% (active) | 95.6% (active)
